# Screening data: PubChem, The Scripps Research Institute Molecular Screening Center
# TTR transcr act: TTR transcription activation, primary screen. SH-SY5Y TTR promoter Gaussia luciferase, luminescence; 100% = recombinant luciferase protein wells. activation, % at 16.7 µM. 1.3% of 92,000 active;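 active means activation above the mean of all tested compounds plus 3 SD, cut at about 9.5% in these data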;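 further: cells exposed to compounds for one day before reading; 0% = median of all test compound wells on the plate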
# HuH7 TTR inh: counter-screen for TTR activators: TTR transcription inhibitors in HuH7 cells. 4% of 1,100 active. shares compounds with TTR transcr act. inhibition, % at 16.7 µM. HuH7 TTR promoter-Gaussia luciferase reporter, luminescence;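 active means average inhibition above the solvent-only control wells' mean plus 3 SD, cut at about 15% in these data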;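 further: 0% = cells with DMSO only and 100% = cells with inhibitor control FD; inhibitors lower well luminescence so higher value means more inhibition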
# TTR act confirm: confirmation of human transthyretin transcription activators. activation, % at 16.7 µM. shares compounds with TTR transcr act. SHSY5Y TTR promoter Gaussia luciferase, luminescence; 100% = purified Lucia enzyme wells, no cells. 1,100 tested, under 10 active;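 active means mean activation above a set limit taken from the earlier primary screen, cut at about 11% in these data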;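 further: 0% = DMSO-treated cells and 100% = recombinant Lucia luciferase without cells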
# Starred values were filed as active, the others as inactive; ! = not active in a repeat. Shown is part of a subset that was picked to be rich in hits.
SMILES,TTR transcr act,others
CC(=O)Nc1nnc(SCC(=O)N2CCc3ccccc32)s1,1.5,
CCOC(=O)Nc1sc(NS(=O)(=O)c2ccccc2)nc1C,10.5*,HuH7 TTR inh=-18.7;TTR act confirm=2.5
COc1ccc2oc(C(=O)OCC(=O)N(Cc3ccccc3)C(C)(C)C)c(C)c2c1,-1.8,
CC(C)CC1(C)NC(=O)N(CC(=O)Nc2ccc3c(c2)CCC3)C1=O (stereo not given),11.1*,HuH7 TTR inh=-25.9;TTR act confirm=0.7
COc1cccc(N2C(=O)CC(N3CCN(C(=O)c4ccco4)CC3)C2=O)c1 (stereo not given),-0.5,
CCC(c1nnnn1-c1c(C)cccc1C)N1CCCN(Cc2ccc(F)cc2)CC1 (stereo not given),-0.1,
N#Cc1ccccc1NC(=O)COc1ccccc1C(=O)Nc1ccccc1,2.4,
Cc1ccccc1NC(=O)C1CC(=O)N(Cc2ccccc2)C1 (stereo not given),-0.2,
COc1ccc2[nH]c3c(c2c1)CCN[C@]31C(=O)Nc2ccccc21,0.0,
Cc1ccc2nc(SCC(=O)c3ccc(Cl)cc3)nc(=O)n2c1,1.6,
CN(C(=O)c1ccc(NC(=O)Cc2cccc(NC(=O)C3CCN(C(=O)C4CCCC4)CC3)c2)cc1)C1CC1,-0.5,
CCCCNC(=O)C1(C)CCC(=O)N1c1cc(C(C)(C)C)nn1C (stereo not given),0.2,
Cc1csc(SCC(=O)O)n1,6.9,
COc1ccc(C(=O)O/N=C(\N)Cc2cccs2)cc1OC,2.8,
O=C(Cc1cc(=O)[nH][nH]1)N/N=C/c1cccc(Cl)c1Cl,22.8*!,HuH7 TTR inh=-12.9;TTR act confirm=-0.2
COC(=O)[C@]12C[C@H](CC(=O)N3CCC(c4ccccc4)CC3)C(=O)N(Cc3ccccc3)C1=C[C@H](COCc1ccccc1)O[C@@H]2C,-1.9,
COc1ccc(OC)c(N/C=C2/CCCCC2=O)c1,10.6*,HuH7 TTR inh=3.5;TTR act confirm=0.9
COC(=O)[C@H]1C[C@@]2(CC=C(C)C)c3ccccc3N(C(=O)OC(C)(C)C)[C@H]2N1C(=O)OC(C)(C)C,-1.4,
COc1ccc(C(C)NC(=O)CCc2ccccc2)cc1 (stereo not given),0.0,
Cc1nnc(SCC(=O)NC23CC4CC(CC(C4)C2)C3)s1,1.9,
COC(=O)c1cc(S(=O)(=O)Nc2cc(S(=O)(=O)N(C)C)ccc2C)oc1C,0.5,
COc1ccc(/C=N/NC(=O)c2cccc(OC(F)(F)C(F)F)c2)c(OC)c1OC,0.8,
CCOC(=O)N1CCN(C(=O)Cn2nc(C)c3sc4ccccc4c3c2=O)CC1,-1.5,
CC(C)NCCOCCOc1ccc(Cl)cc1Br,-0.2,
CC(=O)c1cc(-c2ccc([N+](=O)[O-])cc2)c(=O)n2c1CCC2,0.1,
SMILES,TTR transcr act,others
COc1cc(CCN(C(=O)c2cc3ccccc3[nH]2)C(C)c2nc3ccccc3[nH]2)cc(OC)c1 (stereo not given),12.9*,HuH7 TTR inh=-21.9;TTR act confirm=-0.4
O=C1Oc2ccccc2C2(O)C3CCCCCC3C12 (stereo not given),13.3*,HuH7 TTR inh=-11.3;TTR act confirm=-0.2
CC(C)(C)NC(=O)[C@@H](c1cccnc1)N(C(=O)c1ccco1)c1ccc(C(C)(C)C)cc1,5.3,
S=c1[nH]nc(COc2ccccc2)n1/N=C/c1cccc(Br)c1,-0.8,
C=CC[C@@H](CC(=O)NCCO)C(=O)N[C@@H](COC(=O)[C@@H](CC=C)CC(=O)OC(C)(C)C)Cc1ccccc1,6.0,
COC(=O)[C@]12C[C@H](CC(=O)NCc3ccc(OC)c(OC)c3)C(=O)N(Cc3cccc4ccccc34)C1=C[C@H](C(C)C)O[C@@H]2C1CC1,-2.6,
O=C1OCC(O)=C1Cc1ccccc1,5.4,
COCCCNC(=O)CCc1nnc2ccc(N3CCC(C)CC3)nn12,1.5,
COCCNS(=O)(=O)c1cc(C(=O)O)ccc1OC,0.3,
O=C(OCC(=O)N1CCN(c2ccccc2)CC1)c1ccc(O)cc1O,15.5*,HuH7 TTR inh=-24.7;TTR act confirm=-0.4
Clc1ccccc1-c1nc(-c2ccncc2)no1,-1.3,
CCCN1CCN(C(=O)c2ccc(F)c(S(=O)(=O)N3CCOCC3)c2)CC1,1.2,
COC(CNC(=O)[C@H](Cc1ccccc1)NC1(C(=O)NC2CCCCC2)CCC1)OC,1.3,
CC(=NCc1ccccc1)C1=C(O)COC1=O,-4.0,
CCCC1CCC2(CC1)CCC2OC(=O)Nc1ccc2c(c1)OCO2 (stereo not given),1.1,
CN(Cc1ccccc1)C(=O)OCc1cn(Cc2cccc(F)c2)nn1,-1.7,
CCC(C)NC(=O)Cn1c(=O)sc2ccccc21 (stereo not given),3.2,
O=C(CN1C(=O)NC2(CCCC2)C1=O)Nc1ccccc1N1CCCC1,-0.7,
COc1ccccc1NS(=O)(=O)c1cc(C(=O)NCC(c2ccc(F)cc2)N2CCOCC2)ccc1C (stereo not given),-0.1,
C/C(=N/NC(=O)Cc1cccn1C)c1ccccc1,-0.4,
S=C(c1nc2ccccc2[nH]1)N1CCOCC1,10.0*,
CC(=O)Nc1ccc(S(=O)(=O)N2CCN=C2SCc2cccnc2)cc1,-1.1,
COc1ccc2c(c1)Sc1ccc(Cl)cc1N2,-1.3,
COc1ccc(/C=C/c2nnc(NC(=O)COc3cccc(C)c3)s2)cc1,0.8,
CC(C)CN1CCNC(=O)C1CC(=O)NCCc1cnn(-c2ccccc2)c1 (stereo not given),13.1*,HuH7 TTR inh=-11.7;TTR act confirm=-0.6
SMILES,TTR transcr act,others
COc1cc(NC(=O)NC2CCCCN(Cc3ccc(Cl)cc3)C2=O)cc(OC)c1 (stereo not given),2.1,
C[C@H](NS(=O)(=O)c1ccccc1)C(=O)N1CCN(C(c2ccccc2)c2ccccc2)CC1,-3.1,
Oc1ccccc1NCC(O)Cn1ccc2ccccc21 (stereo not given),11.2*,HuH7 TTR inh=4.6;TTR act confirm=-1.0
O=C(OCc1ccccc1)[C@H](Cc1ccccc1)NC(=O)[C@@H]1CC=C[C@@H]2CCN(C3CCCCC3)C(=O)[C@@H]21,-0.5,
Cc1nc(NS(=O)(=O)c2ccccc2)sc1C(=O)N/N=C/c1ccccc1,0.1,
O=Cc1c(NCc2cccc(F)c2)c2ccccc2[nH]c1=O,-0.7,
Cc1nc(SCCc2nc3ccccc3[nH]2)c2oc3ccccc3c2n1,0.8,
O=C(CCN1C(=O)C2CC=CCC2C1=O)N1CCN(c2ccccn2)CC1 (stereo not given),9.7*,HuH7 TTR inh=-9.9;TTR act confirm=0.2
CCCCn1c(SCC(=O)N2CCc3ccccc32)nnc1-c1ccncc1,16.7*,HuH7 TTR inh=-9.9;TTR act confirm=-0.8
O=C(CCc1ccccc1)NCCCN1CCOCC1,0.8,
CC(=O)N(Cc1ccco1)C1(C(=O)NC2CCCCC2)CCCCC1,10*,
